Source: PubChem
H9c2 protect: modulators protecting cardiomyocytes from myocardial damage. H9c2 cardiomyocytes, H2O2 injury protection, ATPLite, 2 h. protection from H2O2 cell death, % at 20 µM. hit rate 0.63% among 360,000;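 active means compounds giving at least 50% protection of heart cells from peroxide-induced death in the single-dose screen, raw or plate-pattern-corrected value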;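 further: 0% = DMSO wells with peroxide and 100% = DMSO wells without peroxide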
aDG glyco up: alpha-DG glycosylation activation; Pro5-aDG cells, alpha-DG glycosylation AlphaScreen (IIH6); 0% Pro5, 100% B10-LARGE cell signal; activation, % at 10 µM; hit rate 0.22% among 360,000; AID 624168;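 active means activation of at least 8% versus controls, or a plate z-score of at least 8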;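 further: Pro5 are CHO cells carrying HIG-tagged alpha-DG that lacks glycosylation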
MPTP block: inhibitors of mitochondrial permeability transition pore; isolated mouse mitochondria, Ca2+ swelling absorbance, 30 min; inhibition, % at 10 µM; hit rate 1.4% among 360,000; AID 602449;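 active means inhibition of 50% or more, scaled per plate between neutral and stimulator controls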;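 further: 0% = DMSO wells given calcium and 100% = 1 mM EGTA wells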
FAS-TE inh: blocks the thioesterase domain of human fatty acid synthase | inhibition, % at 15 µM | recombinant FAS-TE, OMFH fluorogenic substrate, fluorescence endpoint | AID 602261 | hit rate 0.67% among 360,000;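 active means compounds whose normalised, plate-corrected inhibition of enzyme fluorescence in the single-dose primary screen is 50% or more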;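 further: 0% = DMSO with enzyme and 100% = substrate without enzyme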
Mot1-301 SUMO: SUMOylation pathway inhibition by Mot1-301 growth rescue; S. cerevisiae Mot1-301 growth rescue, ATP luminescence, 38.5C; percent above DMSO median, 100 means doubled; hit rate 1% among 320,000; AID 2716; growth rescue, % at 18.8 µM;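 active means every valid replicate shows activation above 250% relative to neutral control wells; inactive means the rest, any valid replicate at or below 250%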;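 further: OY570 slx delta 5 strain wells were the positive control but not used for scaling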
Yeast superoxide: lowers age-related superoxide in aged yeast cells. S. cerevisiae aged cells, superoxide DHE fluorescence; stronger effect = lower value. superoxide response (% of plate mean), % at 10 µM. hit rate 0.18% among 330,000. AID 2690;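 active means superoxide response under a set limit, about three screen SD below normal, cut at about 65% in these data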;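 further: yeast aged for seven days with compound at 30 °C before DHE staining; 100% = average MFI of all compound-treated wells on the plate with controls excluded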
Yeast Mot1 SUMO: inhibits SUMO pathway, affecting Mot1-301 yeast growth; shares compounds with Mot1-301 SUMO; S. cerevisiae Mot1-301 galactose growth, ATP luminescence, 24 h; -100 = growth of slx-deleted rescue strain; growth activity, percent, % at 42 µM; 2,300 tested, under 10 active; AID 493004;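 active means Signal drops as the depositor expects, and the fitted half-maximal dose is no more than ten times the top valid tested dose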;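 further: more negative values mean stronger growth rescue toward the control strain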
The depositor's hits bear a star; . = no result given; + = active, no number. This is a sample that favours compounds with a hit; in the whole collection about 3.8% have one here.

SMILES	H9c2 protect	aDG glyco up	MPTP block	FAS-TE inh	Mot1-301 SUMO	Yeast superoxide	Yeast Mot1 SUMO
Cc1ccc(C)c(C(=O)CN2C(=O)c3ccccc3C2=O)c1	2	0	2	8	-1	98	.
CN(CC(=O)Nc1ccc(OC(F)(F)F)cc1)C(=O)Cc1c(Cl)cccc1Cl	-2	0	0	8	98	99	.
CC1CN(C(=O)c2cc([N+](=O)[O-])cc([N+](=O)[O-])c2)CC(C)O1 (configuration not stated)	1	0	-2	-8	+	115	1
CC(=O)Nc1ccc(/C(C)=N/NC(=O)c2ccncc2)cc1	-7	0	0	-4	+	105	0
CC(C)C(CC(=O)NCc1ccco1)c1ccco1 (configuration not stated)	7	0	1	-4	646*	105	0
